Source: PubChem BioAssay (Tox21)
Active and inactive are the calls of the source. Entries that show only a call come without a potency. Calls follow the shape of the full dose curve.

Test: G protein-coupled receptor (GPCR) small molecule agonists, calcium flux assay: HEK293 wild type cell line counter screen (AID 1920065)
Conditions: HEK293 WT calcium flux, fluorescence, agonist mode; series mostly up to 57.6 µM
Summary of the method: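 Agonist mode; 18 h seeding at 37 C, 1 h dye load at 37 C; compounds pinned from DMSO, ATP as positive control; kinetic fluorescence 480/540 nm, 3 min, 1 s reads; 15 concentrations, triplicate.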

Row | SMILES | Potency
1 | COC(=O)Nc1nc2ccc(S(=O)c3ccccc3)cc2[nH]1 (stereo not drawn) | inactive
2 | OCCNCCO | inactive
3 | O=C(COc1ccc(Cl)cc1)N1CCN(Cc2ccc3c(c2)OCO3)CC1 | inactive
4 | CC(=O)/C=C/C1C(C)=CCCC1(C)C (stereo not drawn) | inactive
5 | Cc1cc(OCCOCC[N+](C)(C)Cc2ccccc2)ccc1C(C)(C)CC(C)(C)C | inactive
6 | CC(C)(N=C=O)c1cccc(C(C)(C)N=C=O)c1 | inactive
7 | O=C(NCC1CCCCN1)c1cc(OCC(F)(F)F)ccc1OCC(F)(F)F (stereo not drawn) | inactive
8 | CCOC(=O)N1CCC(=C2c3ccc(Cl)cc3CCc3cccnc32)CC1 | inactive
9 | C=C1C[C@]23C[C@@]1(O)CC[C@H]2[C@@]12C=C[C@H](O)[C@@](C)(C(=O)O1)[C@H]2[C@@H]3C(=O)O | inactive
10 | Clc1ccc2c(c1)C(N1CCNCC1)=Nc1ccccc1O2 | inactive
11 | CC(=O)CC(=O)Nc1ccccc1 | inactive
12 | CC(C)(C)c1ccc(C=O)cc1 | inactive
13 | CCC(C)(C)C1CCC(OC)CC1 (stereo not drawn) | inactive
14 | CCCCCCCCCCCCCCC(=O)NC(CO)CCCCCCCCCCCCCC (stereo not drawn) | inactive
15 | Nc1ccncc1N | inactive
16 | CCOc1ncc(F)c(=O)[nH]1 | inactive
17 | O=C1C(O)=C(O)C(=O)C(O)=C1O | inactive
18 | CC/C=C\CCOC(=O)C(C)C | inactive
19 | O=Cc1ccc(C(=O)O)cc1 | inactive
20 | CC(=O)NC(Cc1ccccc1)C(=O)O (stereo not drawn) | inactive
21 | Cc1nc(C)c(C)nc1C | inactive
22 | CN1[C@@H]2CC[C@H]1CC(NC(=O)n1c(=O)[nH]c3ccccc31)C2 (stereo partly drawn) | inactive

Row | SMILES | Potency
23 | Oc1ccc2c(c1)OC[C@@H](N1CCC(O)(c3ccc(F)cc3)CC1)[C@H]2O | inactive
24 | CCC(=O)OC(C)(C)C1CC=C(C)CC1 (stereo not drawn) | inactive
25 | CC(C)Oc1ccc2c(=O)c(-c3ccccc3)coc2c1 | inactive
26 | CCC(=O)OCc1ccc(OC)cc1 | inactive
27 | CCCCCCCCCCCCCCCC[N+](C)(C)CC | inactive
28 | CC(C)CC(C)(N)C#N (stereo not drawn) | inactive
29 | CCCCCCCCCCCCCCCCC | inactive
30 | CN(CC1(C)CCCO1)S(=O)(=O)c1ccc(Cl)c(S(N)(=O)=O)c1 (stereo not drawn) | inactive
31 | O=C1NC(c2ccccc2)(c2ccccc2)C(=O)N1COP(=O)(O)O | inactive
32 | IC(I)I | inactive
33 | Cc1ccccc1C | inactive
34 | NCCCN1CCN(CCCN)CC1 | inactive
35 | CC(C)CCCCCOC(=O)CS | inactive
36 | O=C(CCCN1CCC(O)(c2cccc(C(F)(F)F)c2)CC1)c1ccc(F)cc1 | inactive
37 | C=C1C[C@H]2[C@@H]3C=C(C)C4=CC(=O)CC[C@]4(C)[C@H]3CC[C@]2(C)[C@@]1(OC(C)=O)C(C)=O | inactive
38 | CCCc1ccc(N)cc1 | inactive
39 | C=CCCC | inactive
40 | CCCCCCCCS | inactive
41 | C[Si](C)O[Si](C)(C)O[Si](C)(C)O[Si](C)C | inactive
42 | Cc1ccc(C(=O)c2cc(O)c(O)c([N+](=O)[O-])c2)cc1 | inactive
43 | CCCCCCCC/C=C\CCCCCCCC(N)=O | inactive
